# Rows were chosen to be rich in hits. Some 2.7% of all compounds tested hit in one or more screens of this group.
# MITF TRPM1 inh: reduces MITF-dependent TRPM1 promoter luciferase signal; actives 0.83% (n = 330,000); AID 488899; SK-MEL-5 TRPM1 promoter luciferase, 24 h; inhibition, % at 12.5 µM;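 active = mean inhibition across replicates of 60% or more, whatever share of single replicates reaches that level; inconclusive = some that reach 60%, reason not given; inactive = mean inhibition across replicates below 60%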
# Peg3 promoter: reduces Peg3 promoter-driven luciferase expression in HeLa; HeLa PEG-Prom luciferase reporter, luminescence, overnight; inhibition, % at 20 µM; actives 1.7% (n = 360,000);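 active = inhibition of at least 50% at 20 µM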
# KKLEB cytotox: counter-screen for CF NF-kB inhibitors: cytotoxicity; KKLEB CF airway cells viability, ATPlite luminescence, overnight; active compounds read low; cells stimulated with P. aeruginosa culture filtrate; activity change (cytotoxicity), % at 5 µM; actives 0.36% (n = 360,000); AID 602141;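 active = corrected activity change at or below -50% at 5 µM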
# Shn3 inh set2: reduces Shn3 3'UTR luciferase signal in osteoblasts | Clone20 osteoblast Shn3 3'UTR firefly luciferase, 24 h | inhibition, % at 12.5 µM | actives 0.52% (n = 360,000);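 active = mean inhibition of at least 75% with every replicate also reaching 75%; inconclusive = mean inhibition at least 75% but some replicate below; inactive = mean inhibition below 75%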;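 note: 0% = median of neutral control wells and 100% = pilot-screen positive control compound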
# CF NFkB block: blocks PAF-induced NF-kB reporter in cystic fibrosis cells; KKLEB NF-kB-GFP reporter, GFP fluorescence overnight; inhibition, % at 5 µM; actives 0.86% (n = 360,000); AID 588850;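 active = at least 50% inhibition at 5 µM, scaled per plate between neutral and stimulator controls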;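 note: PAF is a Pseudomonas aeruginosa culture filtrate used as stimulus; plate controls were PAF-stimulated DMSO wells for no effect and unstimulated DMSO wells for full effect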
# HIF-2a inh: HIF-2a inhibition; 786-0 RCC cells HIF-2a reporter, luciferase luminescence, overnight; inhibition, % at 18.8 µM; actives 0.72% (n = 360,000);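 active = inhibition of the luminescence signal of 40% or more relative to plate controls, in a single-dose primary screen at 18.75 µM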
# Numbers without * were called inactive; ? = inconclusive; / = not tested or not shown.
SMILES,MITF TRPM1 inh,Peg3 promoter,KKLEB cytotox,Shn3 inh set2,CF NFkB block,HIF-2a inh
O=C(CCNC(=O)c1ccc(Cl)cc1)NCCCN1CCOCC1,1,-10,-2,-5,12,-1
Cc1ccc(C2C(/C=C3/SC(=S)NC3=O)=C(c3cccs3)Oc3ccccc32)cc1 (configuration not stated),8,46,-38,22,64*,-45
CCOc1cccc(/C=C/c2ccc3cccc(O)c3n2)c1O,-19,97*,14,-14,-35,-243
O=c1[nH]c2ccccc2c(O)c1SCCO,3,1,2,-14,-12,16
O=C(CCl)Nc1cn(-c2ccccc2)nc1-c1ccccc1,74*,84*,-71*,-17,46,-65
Cc1cc(Oc2nc3ccccn3c(=O)c2/C=C(\C#N)C(=O)NC2CCS(=O)(=O)C2)ccc1Cl (configuration not stated),16,66*,-1,8,-16,-8
N#C/C(=C/c1ccc(N2CCCCCC2)o1)c1ccc(Cl)cc1,-19,97*,-40,96*,71*,45*
COc1ccc(N=C2S/C(=C\c3ccc(N4CCOCC4)o3)C(=O)N2CCc2c[nH]c3ccccc23)cc1,58,101*,-16,95*,-9,92*
O/C(=C\c1nc2ccccc2[nH]1)c1cccs1,-6,-237,8,-65,-42,-247
Cc1ccccc1CS(=O)(=O)c1nnc([C@H](Cc2ccccc2)NC(=O)OC(C)(C)C)o1,83*,104*,-24,95*,72*,21
CC(C)(C)NC(=O)CN(C(=O)C(=O)Nc1ccc2c(c1)OCCO2)C(C)(C)C,1,12,-5,-3,20,9
Cc1cccc(C)c1NC(=O)C1(C)CSCC(=O)N1CC(C)C (configuration not stated),/,/,/,/,/,6
CC(C)NC(=O)C1(C)CCN1C(=O)c1ccc(F)c(Cl)c1 (configuration not stated),/,11,-8,0,6,8
C[C@]12CCC(=O)C=C1CC[C@@H]1[C@@H]2[C@@H](O)C[C@@]2(C)[C@H]1CC[C@]2(O)C(=O)COC(=O)CCC(=O)O,-20,-10,10,-6,75*,26
O=C(N/N=C/c1ccc([N+](=O)[O-])o1)c1cc2ccccc2o1,98*,19,8,24,-9,0
CC(=O)Nc1cn(-c2ccccc2)nc1-c1ccccc1,15,-12,0,-21,-7,-31
CN1CCN(C(=O)c2cccc(-c3ccc4nccn4c3)c2)CC1,/,10,6,-6,-13,-4
O=C(CN1C(=O)COc2ccc(Cl)cc21)NCC1CCCO1 (configuration not stated),-2,-6,9,2,-11,12
Oc1ccc(CCNc2c3ccccc3nc3ccccc23)cc1O,72*,109*,-26,-21,-80,54*
CCCC(=O)NC(c1ccco1)c1cc([N+](=O)[O-])c2cccnc2c1O (configuration not stated),-4,38,-11,1,57*,11
CCOC(=O)c1c(C)[nH]c(C)c1C(=O)COC(=O)/C=C/c1ccccc1[N+](=O)[O-],15,3,9,22,-9,1
CCN(CC)C(=O)[C@H]1C[C@H](CC(=O)NCc2ccc(OC)c(OC)c2)C(=O)N2CCc3c([nH]c4cc(-c5ccco5)ccc34)[C@]12C,15,22,-12,71,10,8
COc1cc(/C=C2\C(=O)N(c3ccc(NC(C)=O)cc3)N=C2c2ccccc2)ccc1O,2,-14,5,9,-10,-2
O=C(c1ccccc1)C(CCc1ccccn1)CCc1ccccn1,-34,-151,4,-23,-27,-146
CCOC(=O)c1cnc(SCC(=O)Nc2sc(C)c(C)c2C#N)nc1N,-1,45,-50*,15,47,10
SMILES,MITF TRPM1 inh,Peg3 promoter,KKLEB cytotox,Shn3 inh set2,CF NFkB block,HIF-2a inh
CCc1nc2ccc(C(=O)NCc3cccs3)cn2c1N(CC)Cc1cccc(Br)c1,/,57*,4,0,-12,7
CC(C)=CCc1c(O)cc(O)c2c(=O)c(O[C@@H]3O[C@@H](C)[C@H](O)[C@@H](O)[C@H]3O)c(-c3ccc(O)cc3)oc12,5,38,14,12,68*,0
CN(Cc1cc(Cl)cc(Cl)c1)CC(C(=O)c1ccccc1)c1ccccc1 (configuration not stated),84*,26,-2,53,8,39
NS(=O)(=O)c1ccc(CCNC(=O)c2ccncc2)cc1,5,0,-1,1,-18,-4
Cc1ccc(S(=O)(=O)N2C[C@@H]3CCCC[C@@H]3[C@@H](C)[C@H]2c2cn(Cc3ccccc3)c3ncccc23)cc1,46,16,11,89*,27,-10
O=[N+]([O-])/C=C\c1ccc(N2CCCC2)c(F)c1,94*,101*,-12,48,-21,46*
COc1ccc(OCCCC(=O)Nc2ncn[nH]2)cc1,5,9,4,9,-19,4
CCOC(=O)c1ccc(N=Nc2c(C)c(C#N)c(O)[nH]c2=O)cc1,-21,-92,-20,-68,65*,-139
CCN1C(=O)CC(c2ccccc2)N(C2CCCC2)c2nc(Nc3ccc(C(=O)NC4CCN(C)CC4)cc3OC)ncc21 (configuration not stated),87*,94*,-20,66,-75,11
COc1cccc(OCC(=O)NC2CCS(=O)(=O)C2)c1 (configuration not stated),-1,16,8,-27,-11,10
CN(C1=C(NC(=O)c2ccccc2)C(=O)c2ccccc2C1=O)C1CCS(=O)(=O)C1 (configuration not stated),103*,-3,2,30,44,-128
Cc1ccccc1-n1ncc2c1CC(C)(C)CC2NC(=O)C1=CC(=O)CC(C)(C)O1 (configuration not stated),1,6,-14,30,34,2
COc1ccc(-c2ccc(C#N)c(SCC(=O)Nc3sc4c(c3C#N)CCC4)n2)cc1OC,-38,75*,-35,-12,35,2
CC(=O)OCC(=O)[C@@]1(O)CC[C@H]2[C@@H]3CCC4=CC(=O)CC[C@]4(C)[C@H]3[C@@H](O)C[C@@]21C,-8,6,9,4,64*,31
COC(=O)[C@H](C)N(Cc1ccc(Cl)c(Cl)c1)S(=O)(=O)CCN1CCCC1,-11,-3,3,-8,21,-18
Clc1ccc(N2CCN(/N=C/c3cccnc3)CC2)cc1,-9,-28,3,28,-1,-7
Cc1nn(-c2ccccc2)c(C)c1/C=N/NC(=O)c1cc(-c2cccc3ccccc23)n[nH]1,-15,-13,-5,3,9,-20
COc1ccc(/C=N/n2c(COc3ccccc3)n[nH]c2=S)cc1OC,-6,2,-12,19,6,-3
COc1ccc(C(=O)COC(=O)c2cnc(C)cn2)cc1OC,8,6,-19,-4,23,6

# High-throughput results from PubChem.
